Bioassay records from PubChem BioAssay.
In the library only some 2.9% were active in any assay of this set; here they are far more common.
KLK7 zymogen act: proKLK7 zymogen activators, primary screen, biochemical, fluorescence intensity; purified proKLK7, EDANS-DABCYL substrate fluorescence; 100% is mature enzyme control, 0% vehicle; activation, % at 7 µM; 0.9% of 370,000 active;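 active = activation above the mean of all tested compounds plus 3 SD, computed per campaign excluding outliers beyond control limits, cut at about 13% in these data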
Target sequence (P49862 whole entry, looked up): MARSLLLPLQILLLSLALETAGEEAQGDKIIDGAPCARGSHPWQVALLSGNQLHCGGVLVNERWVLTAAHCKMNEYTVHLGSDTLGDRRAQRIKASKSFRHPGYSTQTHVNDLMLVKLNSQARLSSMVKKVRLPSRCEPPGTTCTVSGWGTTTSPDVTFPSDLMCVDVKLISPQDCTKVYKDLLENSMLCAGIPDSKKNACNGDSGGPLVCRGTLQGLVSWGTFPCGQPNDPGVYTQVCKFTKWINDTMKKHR
FAS-TE inh: FAS thioesterase domain inhibitors, primary screen, biochemical, fluorescence intensity, uHTS | Fatty acid synthase (Homo sapiens), P49327 | recombinant FAS-TE, OMFH fluorogenic substrate, fluorescence endpoint | inhibition, % at 15 µM | 0.67% of 360,000 active | AID 602261, 2012;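 active = compounds whose normalised, plate-corrected inhibition of enzyme fluorescence in the single-dose primary screen is 50% or more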;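 note: 0% = DMSO with enzyme and 100% = substrate without enzyme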
SMARCA2 activ: SMARCA2 (BRM) function activators, primary screen, cell-based, luminescence, high throughput; MG213 cells, MMTV-luciferase reporter, dexamethasone, overnight; activation, % at 9.1 µM; 1% of 370,000 active; AID 652017, 2013; in the data active = activation above about 7.8%;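 note: 0% = vehicle wells and 100% = reference activator wells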
FXN GAA850 act: FXN promoter activators, primary screen, cell-based, luciferase luminescence, HEK293 lucGAA850 | AID 540364, 2011 | activation, % at 6 µM | HEK293 lucGAA850 FXN promoter luciferase reporter, 24 h; percent of 10 µM SAHA response | 0.56% of 360,000 active;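 active = activation above the average of all compounds screened plus 3 SD, cutoff fixed separately per campaign, cut at about 7.5% in these data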;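 note: 0% = DMSO wells and 100% = 10 µM SAHA wells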
KLK7 act conf: proKLK7 zymogen activators, confirmation, biochemical, fluorescence intensity, triplicate. shares compounds with KLK7 zymogen act. purified proKLK7, EDANS-DABCYL substrate fluorescence; scaled: vehicle 0, mature enzyme 100. activation, % at 7 µM. 68% of 3,200 active. AID 686949, 2013;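 active = activation, as change over the incubation, above the mean of all tested compounds plus 3 SD, cut at about 13% in these data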
EDANS interfere: EDANS-DABCYL substrate optical interference, artefact control for kallikrein-7 zymogen activator project, biochemical, fluorescence intensity, high throughput; shares compounds with KLK7 zymogen act; no enzyme, 4 h; solvent 0%, active enzyme control 100%; activation, % at 7 µM; 80% of 3,200 active;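 active = activation above the all-compound mean plus 3 SD, ignoring values outside control-based bounds, cut at about 4.8% in these data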;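 note: value is the 4 h activation minus the activation read at time zero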
K7 EDANS ctr: EDANS fluorescence interference in dose response, no enzyme | shares compounds with KLK7 zymogen act | EDANS-DABCYL peptide fluorescence interference | EC50, µM | 20% of 250 active | AID 720493;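 active = compounds that raise the fluorescence signal in this interference counterscreen, with EC50 at or below 10 µM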;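 note: intact quenched peptide substrate alone read at 355 nm excitation and 520 nm emission; signal is fluorescence gain from T0 to T4 after four hours at room temperature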
The depositor's hits bear a star.

How did COc1ccc(-c2cc(C(=O)OCC(=O)N3CCCC3)c3ccccc3n2)cc1 do in these assays?
KLK7 zymogen act: 17*; FAS-TE inh: 10; SMARCA2 activ: -2; FXN GAA850 act: -1; KLK7 act conf: -18; EDANS interfere: -28

What do the screens show for `CCOc1ccc(-c2cc(C(=O)N3CCN(C)CC3)c3ccccc3n2)cc1`?
KLK7 zymogen act: 31*; FAS-TE inh: -3; SMARCA2 activ: 1; FXN GAA850 act: 4; KLK7 act conf: 49*; EDANS interfere: 33*; K7 EDANS ctr: >70

What do the screens show for `CC(=O)Nc1cccc(NC(=O)c2ccc3[nH]c(C)c(C)c3c2)c1`?
KLK7 zymogen act: 0; FAS-TE inh: -2; SMARCA2 activ: -2; FXN GAA850 act: 1

How did COc1ccc(OC)c(/C=N\NC(=O)c2ccc(=O)n(C)c2)c1 do in these assays?
KLK7 zymogen act: 16*; FAS-TE inh: -10; SMARCA2 activ: -2; FXN GAA850 act: 2; KLK7 act conf: 12; EDANS interfere: 10*

Results for CN1C(=O)c2ccc(NC(=O)c3ccc(Cl)cc3Cl)cc2C1=O ?
KLK7 zymogen act: -62; FAS-TE inh: 4; SMARCA2 activ: -1; FXN GAA850 act: 0

What do the screens show for `CC(C)n1c(=N)c(C(=O)NCCc2ccccc2)cc2c(=O)n3ccccc3nc21`?
KLK7 zymogen act: 134*; FAS-TE inh: -2; SMARCA2 activ: 0; FXN GAA850 act: -1; KLK7 act conf: -51; EDANS interfere: -64

What do the screens show for `COc1cc(NC(=O)C/C(C)=N/NC(=O)c2ccccn2)c(OC)cc1Cl`?
KLK7 zymogen act: 0; FAS-TE inh: -6; SMARCA2 activ: 3; FXN GAA850 act: 4

What do the screens show for `COc1cc2c(OC)cccc2cc1C(=O)O`?
KLK7 zymogen act: 18*; FAS-TE inh: -12; SMARCA2 activ: -4; FXN GAA850 act: 1; KLK7 act conf: 11; EDANS interfere: 8.5*

Results for Cc1nc(SCC(=O)Nc2cc(S(=O)(=O)N3CCOCC3)ccc2Cl)nc(C)c1C ?
KLK7 zymogen act: -1; FAS-TE inh: 4; SMARCA2 activ: -2; FXN GAA850 act: 1

What do the screens show for `O=C(c1ccc(F)cc1)N1CCC(C(=O)N(Cc2ccccc2)c2ccccc2)CC1`?
KLK7 zymogen act: 0; FAS-TE inh: 38; SMARCA2 activ: 4; FXN GAA850 act: 0

How did CC1(C)CC(=O)C(C=N)=C(O)C1 do in these assays?
KLK7 zymogen act: 0; FAS-TE inh: -9; SMARCA2 activ: 0; FXN GAA850 act: 0

Results for Cc1occc1C(=O)Nc1sccc1C(N)=O ?
KLK7 zymogen act: 0; FAS-TE inh: 1; SMARCA2 activ: 5; FXN GAA850 act: 4

What do the screens show for `C/C(=N\NC(=O)c1nn(C)cc1Br)c1ccncc1`?
KLK7 zymogen act: 1; FAS-TE inh: -13; SMARCA2 activ: 1; FXN GAA850 act: 3

How did CCCCNC(=O)C1C(c2ccc(C(F)(F)F)cc2)=Nc2ccccc2N1C(=O)c1ccc2nc(C)[nH]c2c1 (centres undefined) do in these assays?
KLK7 zymogen act: 92*; SMARCA2 activ: 0; KLK7 act conf: -142; EDANS interfere: -108

How did CCn1c(=O)c2c(nc3n2CCS3)n(C)c1=O do in these assays?
KLK7 zymogen act: 1; FAS-TE inh: -7; SMARCA2 activ: 3; FXN GAA850 act: -3

What do the screens show for `COC(=O)C[C@H]1CC[C@@H]2[C@H](COc3ccc(NC(=O)c4cccc(F)c4)cc3C(=O)N2C)O1`?
KLK7 zymogen act: 0; SMARCA2 activ: -1

What do the screens show for `CC1(C)CC2CC(C)(CN2CC(O)COc2ccccc2)C1` (centres undefined)?
KLK7 zymogen act: 0; FAS-TE inh: -5; SMARCA2 activ: 3; FXN GAA850 act: 0

Results for Cc1cc(=O)oc2cc(OCC(=O)N3CCOCC3)c(Cl)cc12 ?
KLK7 zymogen act: 18*; FAS-TE inh: -5; SMARCA2 activ: -1; FXN GAA850 act: -1; KLK7 act conf: 33*; EDANS interfere: 24*; K7 EDANS ctr: >70

How did Cn1c(=O)c2c(-c3ccccc3)n(-n3cnnc3)cc2n(C)c1=O do in these assays?
KLK7 zymogen act: 14*; FAS-TE inh: -6; SMARCA2 activ: 0; FXN GAA850 act: 3; KLK7 act conf: 1; EDANS interfere: 6.8*

How did CCOC(=O)CNC(=O)COc1coc(CN2CCN(c3ccccc3)CC2)cc1=O do in these assays?
KLK7 zymogen act: 0; FAS-TE inh: -5; SMARCA2 activ: 1; FXN GAA850 act: 1

Results for O=C(OCc1ccccc1)N1CCC2CC1c1cc(N3CCN(C(=S)NCCc4ccccc4)CC3)ccc12 (centres undefined) ?
KLK7 zymogen act: -1; FAS-TE inh: 25; SMARCA2 activ: 0

How did Nc1ccc2c(c1)[nH]c(=O)c1cc(N)ccc12 do in these assays?
KLK7 zymogen act: 99*; FAS-TE inh: -4; SMARCA2 activ: 4; FXN GAA850 act: 4; KLK7 act conf: 61*; EDANS interfere: 71*

What do the screens show for `O=C(CN1CCN(C2CCCCC2)CC1)c1ccc2cc[nH]c2c1`?
KLK7 zymogen act: 22*; FAS-TE inh: -6; SMARCA2 activ: 0; FXN GAA850 act: 0; KLK7 act conf: 20*; EDANS interfere: 20*

Results for Cc1cc(C)c2c(N)c(C(=O)NN3CC(=O)N(c4ccccc4F)CC3=O)sc2n1 ?
KLK7 zymogen act: 112*; FAS-TE inh: -4; SMARCA2 activ: 0; FXN GAA850 act: 0; KLK7 act conf: 40*; EDANS interfere: 42*

Results for COc1cc(NC(=O)Nc2cccc(Cl)c2)c(C(=O)O)cc1OC ?
KLK7 zymogen act: 2; FAS-TE inh: -1; SMARCA2 activ: -2; FXN GAA850 act: 1

Results for COC(=O)C1CCN(C2CN(C3CCCCC3)S(=O)(=O)C2)CC1 (centres undefined) ?
KLK7 zymogen act: 0; FAS-TE inh: -2; SMARCA2 activ: -2

How did Cc1ccc2occ(/C=N/NC(=O)c3ccc(O)cc3)c(=O)c2c1 do in these assays?
KLK7 zymogen act: 23*; FAS-TE inh: 15; SMARCA2 activ: -3; FXN GAA850 act: -2; KLK7 act conf: 53*; EDANS interfere: 51*
